Source: PubChem BioAssay
CHO-K1 Ca antag: M1 antagonist counterscreen hit in parental CHO-K1 cells; ATP-induced calcium, Fluo-8 fluorescence; inhibition, % at 3 µM; hit rate 0.6% among 360,000; AID 602250;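 active means inhibition above a per-plate cutoff, the plate's mean sample inhibition plus 3 SD, cut at about 24% in these data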
M1 ag: agonists of human M1 muscarinic receptor; P11229; CHO-K1 hM1, Fluo-8 calcium fluorescence, agonist mode; 0% DMSO, 100% acetylcholine EC100; activation, % at 3 µM; hit rate 0.33% among 360,000; AID 588814;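 active means activation above the run's mean compound activation plus 3 SD, cut at about 16% in these data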;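 further: peak over basal fluorescence ratio within a 140 s kinetic read after compound addition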
Target sequence (P11229 whole entry, looked up): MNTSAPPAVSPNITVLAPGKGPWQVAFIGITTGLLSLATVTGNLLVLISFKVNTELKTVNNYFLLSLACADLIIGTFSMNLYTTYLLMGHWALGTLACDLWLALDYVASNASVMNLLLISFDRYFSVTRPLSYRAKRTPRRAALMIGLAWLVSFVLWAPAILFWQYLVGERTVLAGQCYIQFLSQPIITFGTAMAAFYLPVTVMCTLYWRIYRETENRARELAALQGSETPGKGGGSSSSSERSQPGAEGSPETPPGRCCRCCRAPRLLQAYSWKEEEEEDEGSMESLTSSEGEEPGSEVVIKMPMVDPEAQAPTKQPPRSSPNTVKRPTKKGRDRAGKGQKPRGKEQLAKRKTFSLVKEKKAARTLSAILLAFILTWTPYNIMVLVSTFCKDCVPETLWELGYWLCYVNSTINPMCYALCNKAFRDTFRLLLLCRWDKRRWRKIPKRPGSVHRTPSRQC
CHRM1 antagonist: blocks human M1 muscarinic receptor; P11229; CHO-K1 hM1, Fluo-8 calcium fluorescence, ACh EC80 antagonist; inhibition, % at 3 µM; hit rate 1.3% among 360,000; AID 588852;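 active means percent inhibition above its own plate's cutoff, namely the mean of that plate's compound wells plus 3 SD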;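 further: peak over basal fluorescence ratio during 140 s after agonist addition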
M1 ag parental: nonselective activator or artifact in parental CHO-K1 cells. Fluo-8 calcium fluorescence; scaled to maximal ATP response, vehicle zero. activation, % at 3 µM. hit rate 0.48% among 360,000; in the data active means activation above about 15%;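 further: untransfected CHO-K1 host cells lacking M1 receptor as counterscreen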
CHRM1 PAM: positive allosteric modulators of human M1 muscarinic receptor; P11229; CHO-K1 hM1, Fluo-8 calcium fluorescence, ACh EC20; 0% = ACh EC20, 100% = maximal ACh; activation, % at 3 µM; hit rate 0.088% among 360,000; in the data active means activation above about 19%, passing the limit was not always enough
CHO-K1 Ca PAM: nonselective activator or artifact in parental CHO-K1 calcium assay. AID 602247. activation, % at 3 µM. hit rate 0.02% among 360,000. ATP EC20, Fluo-8 calcium fluorescence; 0% at ATP EC20, 100% at ATP max;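 active means activation above the run cutoff, the mean activation of all test compounds plus 3 SD, cut at about 40% in these data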;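 further: peak over basal fluorescence ratio in a 140 s read after ATP addition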
Large screens that a line does not name were inactive; ! = not active in a repeat. Most compounds without a hit are left out; they make up all but 2.3% or so of the library.

CCC(=O)N1CCN(c2ccc(NC(=O)c3ccco3)cc2Cl)CC1	none
Cc1cc(C(=O)CSc2ncnc3ccccc23)c(C)n1C1CC1	none
CN1CCc2c(sc(NC(=O)c3cc(Cl)sc3Cl)c2C(N)=O)C1	none
CC(=O)C1=C(C)OC(N)=C(C#N)C1c1cc2cc(C)c(C)cc2nc1Cl (stereo not drawn)	none
O=C(NCc1csc2ccccc12)Nc1cc(Cl)cc(Cl)c1	CHRM1 antagonist 33
Cc1noc(C)c1COc1ccc(C(=O)OCC(N)=O)cc1	CHO-K1 Ca antag 27
COc1ccc(C(=O)C2CCN(C(=O)Nc3ccc(C)cc3)CC2)cc1	M1 ag parental 19
COc1ccc(OC)c(C(O)c2ncc(-c3ccccc3OC)[nH]2)c1 (stereo not drawn)	none
Oc1ccc2ccccc2c1Br	CHO-K1 Ca antag 24.4
CCCn1c(N)c(N(CCOC)C(=O)CSc2cc(C)c3ccccc3n2)c(=O)[nH]c1=O	none
Cc1ccc(N(c2ncnc(N)c2[N+](=O)[O-])C2CCCCC2)cc1	CHRM1 antagonist 49
CN(C)CCC(O)(c1ccccc1)c1ccccc1	CHRM1 antagonist 66.6
O=C(Nc1ccccc1Cl)c1cc(C2CCCCN2C(=O)CCCc2ccccc2)on1 (stereo not drawn)	none
CN1/C(=C\C=N\O)C(C)(C)c2ccccc21	none
CC1(C(=O)Nc2ccc3ccccc3c2)CCC(=O)N1CCc1c[nH]c2ccccc12 (stereo not drawn)	none
Cc1ccccc1OCC(=O)N(Cc1ccc(N(C)C)cc1)C1CCS(=O)(=O)C1 (stereo not drawn)	none
COc1ccc(-c2cc(C(F)(F)F)nc(SCCC(=O)NCc3ccccc3)n2)cc1	CHO-K1 Ca antag 29
Cc1c(CCOC(=O)C23CC4(C)CC(C)(CC(C)(C4)C2)C3)sc[n+]1CC(=O)c1ccccc1	CHRM1 antagonist 32.1
O=C(NCc1ccco1)c1ccc(CS(=O)Cc2ccc(Cl)cc2)o1 (stereo not drawn)	none
CCCCOc1ccc(C(=O)NCC(=O)N2CCN(C/C=C/c3ccccc3)CC2)cc1	CHRM1 antagonist 44.0
COC(C[C@H]1O[C@H]1[C@@H](O)COCc1ccccc1)OC	CHRM1 antagonist 39
O=C(CCCCN1CCCCC1)c1ccccc1	none
CCC(C#CCN1CCCCC1)(CC)OCCC#N	CHRM1 antagonist 62.6
Cc1cccc(C2N(c3ccc(F)cc3)C(=O)C3CCCN32)c1 (stereo not drawn)	CHO-K1 Ca antag 31
Cc1ccc(NC(=O)Nc2ccc(F)c(Cl)c2)cc1	CHRM1 antagonist 36
CSc1nsc(SC)c1C(=O)OCC(F)(F)F	CHRM1 PAM 23.5
O=C(Nc1ccncc1)Nc1cccc(C(F)(F)F)c1	none
Cc1ccc(C)c(N2CCN(C(=O)CCNS(=O)(=O)c3ccc4c(c3)oc(=O)n4C)CC2)c1	M1 ag parental 17.3
COCCCN1CC(=O)N2C(c3ccccc3)c3[nH]c4ccccc4c3C[C@H]2C1=O (stereo partly drawn)	none
COc1ccc(/C=C/C(=O)OCC(=O)Nc2ccc(N3CCOCC3)cc2)cc1OC	none
O=[N+]([O-])c1cccc(COc2ccc(CN3CCCCC3)cc2)c1	CHRM1 antagonist 86.7
C=C(C)C(=O)Oc1ccc(N2C(=O)[C@@H]3C4C=CC(C4)[C@@H]3C2=O)cc1	none
COc1cccc(-c2nc3ccccc3s2)c1O	M1 ag parental 15
CCCc1cc(C(=O)Nc2cccc(-c3nn[nH]n3)c2)sc1C	none
COc1ccc(C2N(c3ccccc3)C(=S)N3CCCN23)cc1 (stereo not drawn)	none
CCOC(=O)c1ccc(CNC(=O)CCC(=O)O)cc1	none
COc1cccc(-c2cnc(C(O)c3c(C)cccc3C)[nH]2)c1 (stereo not drawn)	none
CCn1cc(C(=O)NCCCN2CCC(C)CC2)c(=O)c2cc(S(=O)(=O)N(C)C3CCCCC3)ccc21	CHRM1 antagonist 38
N#C/C(=C(/O)CN1CCCC1)c1nc(-c2ccccc2)cs1	none
O=C(Nc1ccccc1SC(=O)c1ccccc1)c1ccccc1	none
COc1ccc(N2CCN(CC(O)COC(c3ccccc3)c3ccccc3)CC2)cc1 (stereo not drawn)	none
CCNC(=O)C/C(C)=N/NC(=O)C12CC3CC(CC(C3)C1)C2	CHO-K1 Ca antag 24
Cc1ccc(NC(=O)N2CCC(C(=O)c3ccc(F)cc3)CC2)cc1	none
O=C(c1ccc(-n2c(SCc3cccc(F)c3)nc3ccccc3c2=O)cc1)N1CCOCC1	none
CCC(C)Sc1cc(-c2nc3ccc(C)cn3c2NCc2ccccc2)ccc1OC (stereo not drawn)	CHO-K1 Ca antag 25!, CHRM1 antagonist 63
CC(=O)Nc1ccc(NC(=O)C(C)Oc2ccccc2F)cc1 (stereo not drawn)	CHO-K1 Ca antag 24
CCc1nc2c(OCC3COc4ccccc4O3)cccn2c1N(C)C(=O)c1cccs1 (stereo not drawn)	CHO-K1 Ca antag 31.0
Cc1c(OCC(=O)NCCN2CCOCC2)ccc2c1oc(=O)c1ccccc12	M1 ag parental 17
CCCCNC(=S)NC(=O)c1ccc([N+](=O)[O-])cc1	none
CCCc1c(O)nc(SCCN(CCC)CCC)[nH]c1=O	CHO-K1 Ca antag 27.0
Nc1ncnc2c1ncn2[C@@H]1O[C@H](C(=O)N[C@@H](CO)Cc2ccccc2)[C@@H](O)[C@H]1O	none
CCCNC(=O)C1(C)CCN(C(=O)c2oc3ccccc3c2C)C1 (stereo not drawn)	none
CC(=O)Nc1ccc(Nc2ncnc3c2cnn3-c2ccc(C)cc2C)cc1	CHO-K1 Ca antag 25.8
Cc1ccc2c(c1)C(=O)C(=O)N2CCCOc1ccccc1C	none
CC[C@@H](C)[C@@H](C(=O)N1CCN(C(=O)OC(C)(C)C)CC1)n1cc(CCCCNC(=O)OC(C)(C)C)nn1	CHRM1 antagonist 36.4
Cc1cc(C)c(NC(=O)C2CCCN2CCO)c(C)c1 (stereo not drawn)	none
CCc1nnc(SCC(=O)NC2CCCCC2)nc1CC	none
Cc1ccccc1C(=O)NCC(=O)NNC(=O)c1cccc(Cl)c1	none
N#C/C(=C\c1ccc(N2CCOCC2)o1)C(=O)NCCc1ccccc1	M1 ag 21.0, M1 ag parental 23.2
CC(Oc1ccccc1C(N)=O)C(=O)Nc1ccc(S(=O)(=O)N2CCCC2)cc1 (stereo not drawn)	CHRM1 antagonist 59
COc1ccc(NC(=O)c2cc3ccccc3cc2OC)cc1	none
O=S1(=O)CC(N2CC=CC2)CN1Cc1cn(Cc2ccc(Cl)cc2)nn1 (stereo not drawn)	none (no result: M1 ag, CHRM1 antagonist, CHRM1 PAM)
COCCCNc1ccn2nc(-c3ccc(Cl)cc3)cc2n1	CHO-K1 Ca antag 24
COc1ccc(NS(=O)(=O)c2ccc(N3CCCC3)c(N)c2)cc1	CHRM1 antagonist 40
CCCCN1CCCCC1C(=O)Nc1c(C)cc(C)cc1C (stereo not drawn)	CHO-K1 Ca antag 30
CCN1C(=O)[C@@H]2Cc3c([nH]c4ccccc34)C(c3ccc(OC)cc3)N2C1=S (stereo partly drawn)	CHRM1 antagonist 71
CN(CC/C=C1/c2ccccc2CSc2ccccc21)CCCO	CHRM1 antagonist 89
